{"source": "PubChem BioAssay AID1224858", "about": "(National Center for Advancing Translational Sciences (NCATS), 2016)", "note": "Results filed as inconclusive are left out. Calls of active or inactive are those of the source. The call rests on the fitted dose curve; in most records, active means well fitted inhibition curve with a large enough effect; inconclusive means small, poorly fitted or top-dose-only effect; inactive means no such curve, though single readings can be large or run the other way.", "data": [{"assay": "Confirmation assay for measurement of the activity of small molecule inhibitors on Zika virus induced Caspase-3 activity in human astrocytes", "settings": "ZIKV-induced caspase-3/7 luminescence, 6 h; series mostly up to 46.1 µM", "procedure,_shortened": "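Human astrocytes were pretreated 1 h with compound, then infected with ZIKV (2 FFU/cell) for 6 h at 37 C. Caspase-3/7 activity by Caspase-Glo luminescence; percent inhibition versus uninfected and infected wells.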", "values": [{"compound": "O=C(Nc1cc2cc[nH]c2cn1)c1ccccc1", "Potency": "4.35 µM (active)"}, {"compound": "O=C1c2ccccc2-[n+]2ccc3c([nH]c4ccccc43)c21", "Potency": "7.74 µM (active)"}, {"compound": "Cc1[nH]c(C=C2C(=O)Nc3ccccc32)c(C)c1CCC(=O)O", "Potency": "inactive"}, {"compound": "O=C(/C=C/c1ccccc1)NCCO", "Potency": "inactive"}, {"compound": "Cc1c(C(=O)O)c(O)cc2c1C(=O)c1c(O)c([C@@H]3O[C@H](CO)[C@@H](O)[C@H](O)[C@H]3O)c(O)c(O)c1C2=O", "Potency": "inactive"}, {"compound": "O=S(=O)(O)c1ccc2nc(-c3ccccc3)[nH]c2c1", "Potency": "1.95 µM (active)"}, {"compound": "Nc1cc(C(F)(F)F)ccc1S", "Potency": "inactive"}, {"compound": "O=C(Nc1ccc(C(=O)O)c(O)c1)c1ccccc1", "Potency": "4.89 µM (active)"}, {"compound": "CCCCCNC(=O)N1CCC(CN(Cc2ccc(Cl)cc2)Cc2ccc([N+](=O)[O-])s2)C1", "note": "(stereo unspecified)", "Potency": "inactive"}, {"compound": "CCN(CC)c1ccc(C(=C2C=CC(=[N+](CC)CC)C=C2)c2cc(S(=O)(=O)O)ccc2S(=O)(=O)[O-])cc1", "Potency": "7.74 µM (active)"}, {"compound": "CN(C)c1ccc(/C=C2\\C(=O)Nc3ccccc32)cc1", "Potency": "8.69 µM (active)"}, {"compound": "CN1CC(=O)N2C(Cc3c([nH]c4ccccc34)[C@H]2c2ccc3c(c2)OCO3)C1=O", "note": "(stereo partly specified)", "Potency": "inactive"}, {"compound": "Cc1nc(N)sc1-c1ccnc(Nc2ccc(N3CCOCC3)cc2)n1", "Potency": "inactive"}, {"compound": "CO[C@H]1C(=O)[C@]2(C)[C@@H](OC)C[C@H]3OC[C@@]3(OC(C)=O)[C@H]2[C@H](OC(=O)c2ccccc2)[C@]2(O)C[C@H](OC(=O)[C@H](O)[C@@H](NC(=O)OC(C)(C)C)c3ccccc3)C(C)=C1C2(C)C", "Potency": "inactive"}, {"compound": "Oc1ccc(/C=C/c2cc(O)cc(O)c2)cc1", "Potency": "15.5 µM (active)"}, {"compound": "COc1cccc(-c2cc(=O)c3ccccc3o2)c1N", "Potency": "6.9 µM (active)"}, {"compound": "CCCCCCCC/C=C/C(=O)O", "Potency": "inactive"}, {"compound": "O=C1NC(=O)C(=Cc2ccc(-c3ccc(F)cc3)o2)S1", "Potency": "12.3 µM (active)"}, {"compound": "O[C@@H](COc1cccc2ncccc12)CN1CCN(C2c3ccccc3[C@@H]3[C@H](c4ccccc42)C3(F)F)CC1", "note": "(stereo partly specified)", "Potency": "inactive"}, {"compound": "C[C@@H]1CCN(C(=O)CC#N)C[C@H]1N(C)c1ncnc2[nH]ccc12", "Potency": "inactive"}, {"compound": "Nc1ccc(O)c(C(=O)O)c1", "Potency": "inactive"}, {"compound": "CC(C)c1ccc2oc3nc(N)c(C(=O)O)cc3c(=O)c2c1", "Potency": "1.95 µM (active)"}, {"compound": "CC(=Cc1ccccc1)C=C1SC(=S)N(CC(=O)O)C1=O", "Potency": "19.5 µM (active)"}, {"compound": "COc1ccc(-c2cc(=O)c3c(O)cc(O)cc3o2)cc1O", "Potency": "13.8 µM (active)"}, {"compound": "CC1(C)Cc2c(sc(NC(=S)NC(=O)c3ccccc3)c2C(=O)O)CO1", "Potency": "inactive"}, {"compound": "O=C(Oc1ccccc1)c1cccc(C(=O)Oc2ccccc2)c1", "Potency": "6.31 µM (active)"}, {"compound": "CC(C(=O)O)c1ccc(C(=O)c2ccccc2)s1", "note": "(stereo unspecified)", "Potency": "6.15 µM (active)"}, {"compound": "O=C(O)c1cccc(-c2noc(-c3ccccc3F)n2)c1", "Potency": "3.88 µM (active)"}, {"compound": "C[C@@H](O[C@H]1OCCN(Cc2n[nH]c(=O)[nH]2)[C@@H]1c1ccc(F)cc1)c1cc(C(F)(F)F)cc(C(F)(F)F)c1", "Potency": "inactive"}, {"compound": "CC[C@@]1(O)C[C@H](O[C@H]2C[C@H](N(C)C)[C@H](O[C@H]3C[C@H](O)[C@H](O[C@H]4CCC(=O)[C@H](C)O4)[C@H](C)O3)[C@H](C)O2)c2c(cc3c(c2O)C(=O)c2c(O)cccc2C3=O)[C@@H]1C(=O)OC", "Potency": "inactive"}, {"compound": "CC(=NNC(=S)N1CCC1)c1ccccn1", "Potency": "inactive"}, {"compound": "C[C@H](NC(=O)C(=O)Nc1ccccc1C(C)(C)C)C(=O)N[C@@H](CC(=O)O)C(=O)COc1c(F)c(F)cc(F)c1F", "Potency": "0.245 µM (active)"}, {"compound": "Cc1oncc1C(=O)Nc1ccc(C(F)(F)F)cc1", "Potency": "3.88 µM (active)"}, {"compound": "O=C(Nc1ccc([N+](=O)[O-])cc1Cl)c1cc(Cl)ccc1O", "Potency": "1.73 µM (active)"}, {"compound": "CC(=O)Nc1ccc([C@H](C)C(=O)Nc2ncc(C(C)C)s2)cc1", "Potency": "10.9 µM (active)"}, {"compound": "CCCCCCOc1ccccc1C(N)=O", "Potency": "inactive"}]}]}
